Inconclusive results are not listed. Calls of active or inactive are those of the source. The calls were made as follows, unless noted: active = hit-call score of the fitted dose curve at least 0.9, where 1 is the maximum; inactive = score below 0.9.

Assay [1] is described as follows: CCTE_Deisenroth_DEVTOX-GLR_legacy_CellCount: (Legacy) Viability Assessment in CCTE's DevTox GLR-Endo Assay, Deisenroth Lab (AID 2284331). The note with it: actives raise or lower the signal. The method, boiled down:
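RUES2-GLR human pluripotent cells were seeded 24 h, then differentiated 48 h with two compound doses at 24 h intervals (10-point, 1 nM - 200 uM). Fixed nuclei were imaged and counted; bidirectional fitting versus 0.2% DMSO.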

The subject of assay [2] is SRY-box transcription factor 17 (SOX17) Protein Expression, Deisenroth Lab, SOX17 (gene 64321). Briefly: CCTE_Deisenroth_DEVTOX-GLR_legacy_Sox17: (Legacy) CCTE's DevTox GLR-Endo Assay Evaluation of SRY-box transcription factor 17 (SOX17) Protein Expression, Deisenroth Lab (AID 2284341). The note with it: actives raise or lower the signal. The method, boiled down: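 Percent SOX17-positive cells, scored by high-content imaging as mean intensity exceeding pluripotent-control median by 5x BMAD, divided by cell count. Human RUES2-GLR endoderm differentiation, 48 h, two exposures 24 h apart, 1 nM–200 uM; DMSO-referenced bidirectional fitting.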

Assay [3] has as its system SRY-box transcription factor 2 (SOX2) Protein Expression, Deisenroth Lab, SOX2 (gene 6657). Nature of the assay: CCTE_Deisenroth_DEVTOX-GLR_legacy_Sox2: (Legacy) CCTE's DevTox GLR-Endo Assay Evaluation of SRY-box transcription factor 2 (SOX2) Protein Expression, Deisenroth Lab (AID 2284346). The method, boiled down: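 Read-out: fraction of Sox2+ cells by high-content fluorescence imaging of fixed RUES2-GLR cells after 48 h differentiation with two 24 h-spaced exposures. Positivity cutoff 5x BMAD above endoderm control median; 0.2% DMSO median subtracted.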

Assay [4] has as its system SRY-box transcription factor 17 (SOX17) Protein Expression, Deisenroth Lab, SOX17 (gene 64321). Nature of the assay: CCTE_Deisenroth_DEVTOX-GLR_Endo_SOX17: CCTE's DevTox GLR-Endo Assay Evaluation of SRY-box transcription factor 17 (SOX17) Protein Expression, Deisenroth Lab (AID 2284413). The method, boiled down:
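Human RUES2-GLR cells carrying an inducible fluorescent reporter are differentiated in defined media for 48 h and dosed twice, 24 h apart. After fixation and nuclear staining, imaging yields SOX17+ cell percentage relative to 0.2% DMSO-treated differentiated cells.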

In assay [5] the test system is Brachyury (BRA) Protein Expression, TBXT (gene 6862). Briefly: CCTE_Deisenroth_DEVTOX-GLR_Endo_BRA: CCTE's DevTox GLR-Endo Assay Evaluation of Brachyury (BRA) Protein Expression, Deisenroth Lab (AID 2284417). The method, boiled down: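 Endpoint is the fraction of BRA reporter-positive cells over total nuclei, corrected by subtracting the 0.2% DMSO value. Chemicals (1 nM - 200 uM, 10 points) were dosed twice during 48 h differentiation of RUES2-GLR cells, read by imaging.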

Assay [6] can be described thus: CCTE_Deisenroth_DEVTOX-GLR_Endo_CellCount: Viability Assessment in CCTE's DevTox GLR-Endo Assay, Deisenroth Lab (AID 2284420). The method, boiled down:
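Human pluripotent RUES2-GLR line; 24 h pre-seed; 48 h endoderm-directed differentiation; 2 doses, q24h; 10 conc., 1 nM - 200 uM; fix + nuclear dye; 5 fields/well imaged; readout = nuclei count, % change vs 0.2% DMSO; n=4.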

Assay [7] relates to SRY-box transcription factor 17 (SOX17) Protein Expression, Deisenroth Lab, SOX17 (gene 64321). Briefly: CCTE_Deisenroth_DEVTOX-GLR_Pluri_SOX17: CCTE's DevTox GLR-Pluri Assay Evaluation of SRY-box transcription factor 17 (SOX17) Protein Expression, Deisenroth Lab (AID 2284427; active = hit-call score of the fitted dose curve at least 0.9, where 1 is the maximum). The method, boiled down:
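Human RUES2-GLR pluripotent line; 24 h seeding, 48 h defined-media differentiation, 2 doses q24h, 10 conc 1 nM - 200 uM. Fix, nuclear stain, image 5 fields/well. Endpoint = %SOX17+ minus 0.2% DMSO; n=4.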

Assay [8] can be described thus: CCTE_Deisenroth_DEVTOX-GLR_Pluri_CellCount: Viability Assessment in CCTE's DevTox GLR-Pluri Assay Evaluation of Total Cell Counts, Deisenroth Lab (AID 2284430). The method, boiled down: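 Cytotoxicity readout: fluorescent nuclei counts by high-content imaging, expressed as percent change relative to 0.2% DMSO. Human RUES2-GLR pluripotent line differentiated 48 h, dosed twice at 24-h intervals across 1 nM - 200 uM (10 points).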

The target of another assay is THRA (gene 7067) (UniProt P10827). Nature of the assay: TOX21_TRA_COA_Antagonist_Followup_ratio: Tox21 Thyroid Hormone Receptor alpha Antagonism through Coactivator Recruitment Follow-Up Assay, Ratio (AID 2283953; active = hit-call score of the fitted dose curve at least 0.9, where 1 is the maximum). The method, boiled down:
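GST-TRα LBD 2.5 nM, BSA 0.10%, + cpd; then FITC-SRC-2 peptide 200 nM + Tb-anti-GST Ab 2 nM. TR-FRET ratio 520/495 nm. Norm: DMSO = 0%, T3 = 100%.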

The nature of assay [9]: CCTE_Harrill_HTTr_CellCount_MCF7: CCTE's Cell Proliferation Assessment for the High-Throughput Transcriptomics (HTTr) Platform, Harrill Lab (AID 2284012; active = hit-call score of the fitted dose curve at least 0.9, where 1 is the maximum;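 also: cells exposed to compound for six hours; intended direction is loss of nuclei count meaning fewer cells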). The method, boiled down:
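Cell count served as viability reporter: loss of Hoechst-stained nuclei, counted by high content imaging, marks decreased growth or survival. Exposure was 6 h in MCF-7 cells across eight concentrations, with DMSO as baseline.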

Assay [10] is described as follows: CCTE_Shafer_MEA_dev_firing_rate_mean: CCTE's Neural Network Formation Assay for Mean Firing Rate, Shafer Lab (AID 2284031).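 As to AC50: curve fitted for loss of firing so AC50 reflects decreased mean firing rate.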 The method, boiled down: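 Steps: seed rat cortical cells (1.5 x 10^5/well) with laminin on PEI-coated MEA; dose day 0; record DIV 5/7/9/12, full media and compound exchange after DIV 5 and 9 recordings; compute well-mean firing rate AUC.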

A short description of assay [11]: CCTE_Shafer_MEA_dev_per_burst_spike_percent: CCTE's Neural Network Formation Assay for Percent of Spikes in a Burst, Shafer Lab (AID 2284032).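 As to AC50: fitted as a decrease in burst spike percentage below DMSO baseline.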 The method, boiled down: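 Value is trapezoidal AUC over recordings on days 5, 7, 9 and 12 of the well-mean fraction of spikes falling in single-electrode bursts; rat cortical cultures exposed continuously from plating, treatment renewed DIV 5 and 9, fitted downward against DMSO.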

Assay [12] in a line: CCTE_Shafer_MEA_dev_active_electrodes_number: CCTE's Neural Network Formation Assay for Number of Active Electrodes, Shafer Lab (AID 2284040; active = hit-call score of the fitted dose curve at least 0.9, where 1 is the maximum;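 as to AC50: potency for loss of active electrodes versus DMSO so lower counts are hits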). The method, boiled down: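 Counts electrodes per well firing at least 5 spikes/min, recorded on days 5, 7, 9 and 12 in rat cortical cultures dosed continuously from plating (treatment refreshed DIV 5, 9). Value is the area under the curve over recordings, fitted downward relative to DMSO.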

THRA (gene 7067), sequence (P10827 whole entry, looked up, the tested form may be a part): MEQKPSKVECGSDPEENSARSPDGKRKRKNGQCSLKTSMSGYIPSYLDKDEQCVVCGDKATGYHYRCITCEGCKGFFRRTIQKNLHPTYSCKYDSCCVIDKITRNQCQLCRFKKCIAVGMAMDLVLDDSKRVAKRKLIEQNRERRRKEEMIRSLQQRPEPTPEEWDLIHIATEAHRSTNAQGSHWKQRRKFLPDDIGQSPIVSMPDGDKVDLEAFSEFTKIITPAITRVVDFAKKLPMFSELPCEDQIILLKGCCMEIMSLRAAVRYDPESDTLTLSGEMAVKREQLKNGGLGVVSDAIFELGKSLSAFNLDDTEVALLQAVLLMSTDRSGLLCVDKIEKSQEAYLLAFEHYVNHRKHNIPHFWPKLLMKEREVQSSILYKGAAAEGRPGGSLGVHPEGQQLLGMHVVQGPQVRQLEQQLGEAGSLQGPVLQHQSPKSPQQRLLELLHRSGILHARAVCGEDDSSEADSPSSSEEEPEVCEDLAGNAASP

The term AC50 denotes the midpoint of the concentration-response curve, whichever way the signal moves. Turning to `Cc1nc(Nc2ncc(C(=O)Nc3c(C)cccc3Cl)s2)cc(N2CCN(CCO)CC2)n1`, the AC50 in assay [1] is 0.0582 µM (active); in assay [2], 0.811 µM (active); in assay [3] it was 151 µM (active); in assay [4], 0.633 µM (active); in assay [5], 21.7 µM (active); in assay [6] it was 0.0574 µM (active). Besides, the AC50 was 0.017 µM (active) in assay [7] and 0.0132 µM (active) in [8].
Regarding `COc1cc2c(Nc3ccc(Br)cc3F)ncnc2cc1OCC1CCN(C)CC1`, the half-maximal activity concentration (AC50) is 4.51 µM (active) in assay [1]; 4.92 µM (active) in assay [2]; 7.85 µM (active) in assay [3]; 4.83 µM (active) in assay [4]; 6.72 µM (active) in assay [5]; 4.46 µM (active) in assay [6]. In addition, in [8], the result was inactive.
Take `Nc1c2ccccc2nc2ccccc12`: the outcome with THRA (gene 7067) was inactive.
In the case of `COc1cc2ncnc(Nc3ccc(F)c(Cl)c3)c2cc1OCCCN1CCOCC1`, the AC50 in assay [1] was 6.58 µM (active); in assay [2] it was 5.74 µM (active); in assay [3], 5.86 µM (active); in assay [4] it was 5.78 µM (active); in assay [5] it was 10.8 µM (active); in [6] it was 6.57 µM (active). Besides, the compound was called inactive in assay [7] and in assay [8].
In the case of `CC(=O)NCCCS(=O)(=O)O`, the compound was classed as inactive in assay [9].
Take `CCCC(=O)O[C@]1(C(=O)CCl)[C@@H](C)C[C@H]2[C@@H]3CCC4=CC(=O)C=C[C@]4(C)[C@@]3(F)C(=O)C[C@@]21C`: the result with THRA (gene 7067) was inactive.
Consider `CCCCC(=O)O[C@]1(C(=O)CO)[C@@H](C)C[C@H]2[C@@H]3CCC4=CC(=O)C=C[C@]4(C)[C@@]3(F)[C@@H](O)C[C@@]21C`, for which, in [9], the result was inactive.
As for `Cc1c(O)cccc1C(=O)N[C@@H](CSc1ccccc1)[C@H](O)CN1C[C@H]2CCCC[C@H]2C[C@H]1C(=O)NC(C)(C)C`, the values for the AC50 in assay [10], in assay [11] and in assay [12] were 0.438 µM (active), 1.43 µM (active) and 0.953 µM (active), respectively.
As to `COC(=O)Nc1nc2ccc(Sc3ccccc3)cc2[nH]1`, the outcome in the assay with THRA (gene 7067) was inactive.
Take `CC1(C)S[C@@H]2[C@H](NC(=O)[C@H](N)c3ccc(O)cc3)C(=O)N2[C@H]1C(=O)O`: the compound was classed as inactive in assay [10], in assay [11] and in [12].
Regarding `C1=CCC(c2ccccc2)CC1` (stereo unspecified), the call in [9] was inactive.
Take `O=C1Cc2cc(CCN3CCN(c4nsc5ccccc45)CC3)c(Cl)cc2N1`: the AC50 was 3.31 µM (active) in assay [1]; 3.91 µM (active) in assay [2]; 4.3 µM (active) in [3]; 3.99 µM (active) in assay [4]; 4.78 µM (active) in [5]; 3.31 µM (active) in assay [6]. Moreover, the AC50 in [8] is 4.26 µM (active). In assay [7], the compound was called inactive.
`CCOC(=O)n1ccn(C)c1=S`: the call in assay [9] was inactive.
For the compound `Clc1cccc(Cl)c1NC1=NCCN1`, the outcome in assay [9] was inactive.
For the compound `OCC1CC2CC1C1CCC(CO)C21` (stereo unspecified), the compound was classed as inactive in assay [9].

The record behind these values is PubChem BioAssay (EPA / NIEHS).
